Assay outcomes from PubChem.
Hits are enriched below; roughly 5.8% of the tested compounds scored in any of these assays.
RORg inh = blocks mouse ROR gamma transcriptional activity. P51450. actives 5.4% (n = 310,000). Potency, µM (top dose mostly 53.6 µM), without a hit: top-dose activity change, negative = inhibition, most hits filed as inhibitors. Drosophila S2 Gal4-RORgamma UAS-luciferase reporter, 20 h; also: potency is read from the fitted curve at half-maximal effect; % is scaled to controls: 0 for no effect and ±100 for the full control effect; nearly all actives have a fitted effect of over 60% in size
Target sequence (P51450 whole entry, looked up, the tested form may be a part): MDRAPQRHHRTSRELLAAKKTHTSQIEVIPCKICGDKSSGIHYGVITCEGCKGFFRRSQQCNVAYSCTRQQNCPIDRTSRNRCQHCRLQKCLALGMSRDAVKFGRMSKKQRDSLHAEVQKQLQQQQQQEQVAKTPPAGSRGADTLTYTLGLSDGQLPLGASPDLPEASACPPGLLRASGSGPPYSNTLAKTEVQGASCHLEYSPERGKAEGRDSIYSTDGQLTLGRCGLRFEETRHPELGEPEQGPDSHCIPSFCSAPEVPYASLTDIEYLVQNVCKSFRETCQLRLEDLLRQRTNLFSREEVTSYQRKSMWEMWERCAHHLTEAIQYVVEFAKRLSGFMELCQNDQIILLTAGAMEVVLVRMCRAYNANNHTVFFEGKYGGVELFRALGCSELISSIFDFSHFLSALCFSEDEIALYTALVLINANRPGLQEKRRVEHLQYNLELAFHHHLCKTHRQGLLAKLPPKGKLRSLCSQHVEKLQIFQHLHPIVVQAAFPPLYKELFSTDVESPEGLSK
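Stably transfected Drosophila Schneider cells are the test system, with ROR gamma fused to Gal4 and luciferase under UAS control; luminescence is read after 20 hr of 700 uM copper sulfate induction at ambient temperature.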
TRPV1 PAM = enhances activation of the human vanilloid receptor TRPV1; potentiation, % at 8.33 µM; actives 0.02% (n = 320,000); Q8NER1; TRPV1-expressing cells, Fluo-8 calcium influx, capsaicin EC20 potentiation; in the data active = potentiation above about 80%; inconclusive = between about 30% and that limit; also: 0% is about no effect
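Cells expressing TRPV1 were dye-loaded with Fluo-8 and read kinetically: 10 s baseline, 3 min after compound (agonist portion), then 2 min after EC20 capsaicin (allosteric enhancer portion). Calcium-bound dye fluorescence at 480/520 nm.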
Gal4-VP16 FLuc = counter-screen for ROR gamma inhibitors: Gal4-VP16 reporter. Drosophila S2 Gal4-VP16 UAS-luciferase, luminescence, 20 h. Potency, µM (titrated, usually from 53.6 µM), for the others: at the highest dose activity, negative = inhibition, actives largely listed as inhibitors. actives 3.5% (n = 310,000). AID 2546;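 also: Gal4-VP16 expression switched on by copper sulfate through the metallothionein promoter; potency is read from the fitted curve at half-maximal effect; % is scaled to controls: 0 for no effect and ±100 for the full control effect; nearly all actives have a fitted effect of over 50% in size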
TRPV1 ag = activates the human vanilloid receptor TRPV1; Q8NER1; TRPV1-expressing cells, Fluo-8 calcium influx, agonist mode; activation, % at 8.33 µM; actives 0.19% (n = 320,000); AID 540275; in the data active = activation above about 80%; inconclusive = between about 30% and that limit; also: 0% is about no effect
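TRPV1-expressing cells were cultured overnight at 35.5C and loaded with Fluo-8 calcium dye for 40 to 90 min at room temperature. After a 10 s baseline, compound was added and calcium influx was read kinetically for 3 min (ex 480/em 520 nm).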
uPA surface inh = blocks generation of uPA at the cell surface; cell surface uPA generation assay, qHTS; Potency, µM (top dose mostly 38.3 µM), for the others: at the highest dose activity change, negative = inhibition, hits mostly inhibitors; actives 0.31% (n = 330,000); AID 540303; active = well fitted inhibition curve with a large enough effect; inconclusive = small, poorly fitted or top-dose-only effect; inactive = no such curve, though single readings can be large or run the other way; tested in mouse RAW 264.7 cells; also: potency is read from the fitted curve at half-maximal effect; % is scaled to controls: 0 for no effect and ±100 for the full control effect; nearly all actives have a fitted effect of over 55% in size
An asterisk follows results filed as active; ? = inconclusive; nt = not tested or not shown; [ ] = another dose, or the depositor's remark. Unless noted, calls follow the shape of the dose curve; as a rule, active = well fitted curve in the direction sought with a large enough effect; inconclusive = small, poorly fitted or top-dose-only effect, or another doubt; inactive = no such curve, though single readings can be large; an effect the other way counts as inactive or inconclusive.

SMILES	RORg inh	TRPV1 PAM	Gal4-VP16 FLuc	TRPV1 ag	uPA surface inh
O=C(O)c1sccc1SCc1ccc(Cl)c(Cl)c1	11%	nt	?	nt	0%
COC(=O)c1ccc(C(=O)OC)c(NC(=O)C2CC(=O)N(C3CCCC3)C2)c1 (stereo unspecified)	nt	nt	nt	nt	-1%
Cc1onc(-c2ccccc2Cl)c1C(=O)Nc1nnc(-c2ccc(Br)cc2)s1	10µM*	18	22µM*	0	-22%
COc1cc(OC)cc(C(=O)Nc2nc3ccccc3[nH]2)c1	3.2µM*	-34	5.6µM*	6	-7%
CCN1C(=O)[C@H]2[C@H]3[C@H](O)[C@H](O)C/C(=N/NC(=O)OCc4ccc(OC)cc4)[C@@H]3CC[C@@H]2C1=O	-21%[10 µM]	nt	3%[10 µM]	nt	nt
O=C(CCCN1C(=O)/C(=C/c2cccc(Br)c2)SC1=S)Nc1cccnc1	14µM*	-1	-9%	17	-8%
CC(=O)c1ccc(NC(=S)NC(=O)c2c(Cl)c(C)nn2C)cc1	?	3	-14%	0	5%
Cc1ccoc1C(=O)N1CCCCC1C(=O)O (stereo unspecified)	-17%	13	6%	-4	-2%
COc1cccc(NC(=S)NCc2ccc(F)cc2)c1	?	-17	7.1µM*	?	6%
Cc1ccccc1NC(=O)c1ccc([N+](=O)[O-])o1	-23%	?	-14%	0	-7%
COc1cccc(/C=N/NC(=O)c2ccc3nc[nH]c3c2)c1O	-25%	9	-11%	-7	-2%
COc1ccc(CN2C(=S)NC(C)(C)CC2(C)O)cc1 (stereo unspecified)	13µM*	-7	?	1	0%
c1ccc(CNc2nc3ccccc3[nH]2)cc1	?	-10	-21%	9	?
COc1cnc(-c2ccccn2)nc1NC(C)C	?	1	-10%	-2	-12%
COc1ccc(-c2nc3ccccc3o2)cc1NC(=O)CSc1ccc(Cl)cc1	1.4µM*	9	-26%	0	6%
COCCNC(=S)N1CCN(c2nc3ccccc3s2)CC1	0%	-13	13µM*	22	5%
COc1ccc(C2N=C(c3ccccc3)C(C)(C)N2O)cc1OC (stereo unspecified)	10µM*	27	-17%	-1	nt
COc1ccc2[nH]cc(CCNc3ncnc4ccc(-c5ccccc5OC)cc34)c2c1	53%	nt	7%	nt	nt
CC(C)(C)n1nnnc1C(c1ccc(F)cc1)N(Cc1ccc(F)cc1)Cc1ccco1 (stereo unspecified)	11µM*	5	-11%[0.365 µM]	19	-1%
c1coc(C2Nc3ccccc3C3OCCC23)c1 (stereo unspecified)	30%	1	-3%	-1	-5%
Cc1cc(C(=O)COC(=O)c2cc(O)c3ccccc3c2O)c(C)n1CC1CCCO1 (stereo unspecified)	16µM*	-4	-4%	1	-3%
N#C/C(=C\c1cccc([N+](=O)[O-])c1)C(=O)NCc1cccnc1	?	-1	?	-4	-2%
Nc1c(Cl)ncnc1N/N=C/c1ccccn1	0.4µM*	6	0.89µM*	-2	-4%
CSCCC(NC(=O)C1CCC(C)CC1)C(=O)OCC(=O)c1ccc(Cl)cc1 (stereo unspecified)	7%	-15	4µM*	21	-3%
Cc1ccc(C(C[N+](=O)[O-])Sc2ccc(N)cc2)cc1 (stereo unspecified)	11µM*	3	5.6µM*	-4	-3%
SMILES	RORg inh	TRPV1 PAM	Gal4-VP16 FLuc	TRPV1 ag	uPA surface inh
CCN(CC)CCCC(C)n1c(-c2ccccc2)nc2c(NCCOC)nc(C)nc21 (stereo unspecified)	-36%	nt	-4%	nt	nt
COc1ccccc1-c1nnc(NC(=O)c2ccc(S(=O)(=O)N(C)C)cc2)o1	0.71µM*	1	0.63µM*	-2	-3%
O=C(Nc1cccc(C(=O)O)c1)Nc1ccc2c(c1)OCO2	10µM*	-3	11µM*	3	-6%
CC(C)CNc1nc(C#N)nc(Nc2ccccc2)n1	nt	nt	-19%	nt	nt
CCc1cc(C(=O)Nc2ccc(OC)nc2)sc1C	nt	18	nt	-5	-3%
O=C(Nc1ccc(F)cc1)C1CCCCC1	10%	?	-11%	2	0%
CCCCCc1n[nH]c2c1CCCC2	10µM*	-14	-26%	2	14%
Cc1ccc(CC(=O)N/N=C/c2ccc(OC(=O)c3ccc([N+](=O)[O-])cc3)cc2)cc1	-1%	-7	11%	1	1%
O=C(Nc1nc(-c2ccccn2)cs1)c1cccc(-n2cnnn2)c1	5µM*	4	-5%	5	?
CC1CCCCC1NC(=O)Cc1ccc(S(=O)(=O)N2CCOCC2)s1 (stereo unspecified)	nt	-20	nt	25	-1%
Cc1ccc(C(=O)Nc2nc(-c3ccccc3)c(-c3ccccc3)o2)cc1	5µM*	-7	5.6µM*	?	13%
Cc1cc(Cl)ccc1NC(=S)N1CCOCC1	?	2	-13%	0	3%
COc1ccc2occ(C(=O)c3ccccc3)c2c1	21%	-4	-15%	17	1%
CN(c1cccc(NC(=O)CN(c2cccc(Cl)c2)S(=O)(=O)c2ccc(Cl)cc2)c1)S(C)(=O)=O	17%	-7	-18%	8	-7%
Nc1ccc(C(=O)NC2CCSc3ccccc32)cc1[N+](=O)[O-] (stereo unspecified)	?	2	7.9µM*	?	2%
C/C(=N\Nc1cc(C)nc(-c2ccccc2)n1)c1cccc([N+](=O)[O-])c1	?	-5	-6%	2	-3%
